Rows were chosen to be rich in hits. Some 2.3% of all compounds tested hit in one or more screens of this group.
PLC-beta3 inh = PLC-beta3 (human) inhibition, primary screen | Q01970 | Purified PLC-beta3, fluorogenic substrate, fluorescence | inhibition, % at 12.2 µM | 370,000 compounds, 0.18% hits; in the data active = inhibition above about 11%
Target sequence (Q01970 whole entry, looked up): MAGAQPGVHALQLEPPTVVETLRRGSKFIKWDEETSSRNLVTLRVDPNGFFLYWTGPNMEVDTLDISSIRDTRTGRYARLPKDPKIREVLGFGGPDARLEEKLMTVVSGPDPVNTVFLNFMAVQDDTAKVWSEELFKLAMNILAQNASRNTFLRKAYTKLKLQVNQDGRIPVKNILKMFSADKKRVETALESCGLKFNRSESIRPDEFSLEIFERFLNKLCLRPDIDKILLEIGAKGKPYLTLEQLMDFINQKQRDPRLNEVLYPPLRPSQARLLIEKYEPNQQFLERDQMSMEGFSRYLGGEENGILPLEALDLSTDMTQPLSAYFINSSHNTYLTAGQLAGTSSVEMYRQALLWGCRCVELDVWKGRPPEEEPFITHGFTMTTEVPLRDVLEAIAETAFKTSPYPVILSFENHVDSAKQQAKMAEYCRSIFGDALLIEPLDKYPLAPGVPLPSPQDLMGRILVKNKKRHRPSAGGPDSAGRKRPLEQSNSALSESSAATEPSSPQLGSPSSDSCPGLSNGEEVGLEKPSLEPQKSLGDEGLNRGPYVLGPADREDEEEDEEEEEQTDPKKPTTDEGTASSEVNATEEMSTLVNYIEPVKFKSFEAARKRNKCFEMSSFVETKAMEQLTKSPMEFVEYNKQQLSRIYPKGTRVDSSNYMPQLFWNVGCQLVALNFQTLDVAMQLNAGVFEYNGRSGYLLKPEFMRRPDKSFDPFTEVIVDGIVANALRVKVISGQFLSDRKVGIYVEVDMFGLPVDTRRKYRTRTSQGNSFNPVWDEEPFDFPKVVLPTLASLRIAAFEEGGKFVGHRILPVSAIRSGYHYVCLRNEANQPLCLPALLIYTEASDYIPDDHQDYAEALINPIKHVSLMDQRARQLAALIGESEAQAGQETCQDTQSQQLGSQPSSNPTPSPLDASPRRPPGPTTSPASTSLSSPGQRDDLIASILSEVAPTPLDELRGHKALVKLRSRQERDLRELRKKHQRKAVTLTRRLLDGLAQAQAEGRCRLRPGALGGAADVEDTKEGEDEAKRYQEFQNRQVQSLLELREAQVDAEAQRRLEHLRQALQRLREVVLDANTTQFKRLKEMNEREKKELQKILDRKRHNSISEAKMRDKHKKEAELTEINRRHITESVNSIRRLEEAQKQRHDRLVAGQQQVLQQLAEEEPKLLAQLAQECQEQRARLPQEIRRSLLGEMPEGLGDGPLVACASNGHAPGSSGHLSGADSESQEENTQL
UHRF1 binding = human UHRF1 methylated DNA binding inhibitors. Q96T88. UHRF1 binding to methylated oligo, TR-FRET. inhibition, % at 4.4 µM. 370,000 compounds, 0.75% hits. AID 687016;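 note: UHRF1 SRA domain binding a hemimethylated CpG hairpin DNA probe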
LEDGF integ inh = blocks HIV-1 LEDGF/p75-dependent DNA integration; TR-FRET IN-LEDGF/p75 DNA integration, Eu/Cy5; inhibition, % at 3.7 µM; 370,000 compounds, 0.64% hits;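 active = inhibition above the screen-wide mean plus 3 SD, cut at about 13% in these data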;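 note: signal is the Cy5 over europium emission ratio at 671 and 618 nm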
PLCg1 inh = blocks human PLC-gamma1 enzyme activity. inhibition, % at 12.2 µM. 370,000 compounds, 0.84% hits. purified PLC-gamma1, fluorogenic substrate, fluorescence. P19174; in the data active = inhibition above about 9.5%
MBD2 DNA inh = MBD2-methylated oligo binding inhibition | inhibition, % at 4.4 µM | Q9UBB5 | AID 686964 | TR-FRET, MBD2 binding to methylated oligonucleotide | 370,000 compounds, 0.31% hits; in the data active = inhibition above about 13%
UHRF1 DNA bind = counter-screen for MBD2 inhibitors: human UHRF1 methylated DNA binding inhibitors. UHRF1 binding to methylated oligonucleotide, TR-FRET. 1,000 compounds, 25% hits. shares compounds with MBD2 DNA inh. inhibition, % at 4.4 µM;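 note: UHRF1 SRA domain binding a labeled hemimethylated CpG hairpin DNA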
MBD2 confirm = MBD2-DBD methyl-DNA binding inhibition, TR-FRET confirmation. 1,000 compounds, 26% hits. inhibition, % at 4.4 µM. shares compounds with MBD2 DNA inh. AID 720531. TR-FRET MBD2-DBD binding to methylated oligonucleotide; in the data active = inhibition above about 14%
PLCgamma1 ctr = PLC-gamma1 inhibition, counter-screen for PLC-beta3 hits | purified PLC-gamma1, fluorogenic substrate, fluorescence | inhibition, % at 12.3 µM | 3,300 compounds, 3.1% hits | AID 743258 | shares compounds with PLCg1 inh; in the data active = inhibition above about 9.5%
PLCb3 confirm = human PLC-beta3 inhibition, confirmation; shares compounds with PLCg1 inh; purified PLC-beta3, fluorogenic substrate fluorescence; inhibition, % at 12.3 µM; 3,300 compounds, 1% hits; AID 743261; in the data active = inhibition above about 11%
IN multimer act = counter-screen for LEDGF/p75 integration inhibitors: HIV-1 integrase multimerization activators. shares compounds with LEDGF integ inh. TR-FRET HIV-1 integrase multimerization, biochemical. activation, % at 7.7 µM. 2,000 compounds, 17% hits; in the data active = activation above about 8.9%
TRFRET interf = TR-FRET optical interference, LEDGF/p75 integration counter-screen; shares compounds with LEDGF integ inh; inhibition, % at 7.7 µM; 2,000 tested, under 10 active; TR-FRET optical interference counterscreen, HIV-1 IN multimerization; AID 1053135;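 active = inhibition above the mean over all tested compounds plus 3 SD, which no compound reached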
IN-LEDGF confirm = confirmation of HIV-1 LEDGF/p75-dependent integration inhibitors | 2,000 compounds, 36% hits | TR-FRET LEDGF/p75-dependent HIV-1 integration, biochemical | shares compounds with LEDGF integ inh | inhibition, % at 3.7 µM | AID 1053136; in the data active = inhibition above about 14%
Numbers stand for hits; n = inactive; x = not tested or not shown. Cut-off read from the data, not from the text of the source, unless noted: active = inhibition above about 21%; inactive = the rest.

SMILES | PLC-beta3 inh | UHRF1 binding | LEDGF integ inh | PLCg1 inh | MBD2 DNA inh | UHRF1 DNA bind | MBD2 confirm | IN multimer act | TRFRET interf | IN-LEDGF confirm | others
COc1cccc(OCc2nnc(SCC(=O)N3c4ccccc4Sc4ccc(Cl)cc43)o2)c1 | n | n | n | n | n | x | x | x | x | x
CCCOc1cccc(C(=O)NCCNC(=O)c2ccccn2)c1 | n | n | n | n | n | x | x | x | x | x
Oc1cccc(CN2CCOCC2)c1O | n | 85 | 78 | n | 45 | n | n | 11 | n | 35
O=C(O)COc1ccc2c(c1)O/C(=C\c1ccco1)C2=O | n | 63 | 41 | n | 15 | 42 | n | 27 | n | 46
CN(C)CC(=O)N[C@@H]1C[C@@H]2O[C@@H](CO)CC[C@@H]2O[C@@H]1CCc1ccc(-c2ccc(F)cc2)cc1 | n | n | n | n | n | x | x | x | x | x
Oc1c(CN2CCOCC2)cc(CN2CCOCC2)c(O)c1O | n | 70 | 84 | n | 35 | n | n | n | n | 26
CC(C)(C)c1ccc(C(=O)N/C(=C\c2ccco2)C(=O)O)cc1 | n | n | n | n | n | x | x | x | x | x
CN(C)c1ccc2cc(S(=O)(=O)O)cc(O)c2c1 | n | 83 | 84 | n | 45 | 29 | n | 52 | n | 31
COc1ccc(/C=N/NC(=O)c2cc(O)c(O)c(O)c2)cc1Cn1cc([N+](=O)[O-])cn1 | n | 28 | 69 | n | 15 | n | 14 | 54 | n | 87
CCCC1CCC2(CC1)CCC2OC(=S)Nc1ccccc1Br (configuration not stated) | n | n | n | n | n | x | x | x | x | x
O=C1C(=Cc2cn(-c3ccccc3)nc2-c2ccc(OCc3ccc(Cl)cc3)cc2)SC(=S)N1CCS(=O)(=O)O | n | n | n | n | n | x | x | x | x | x
O=C(/C=C/c1ccco1)NC(=S)Nc1cccc(C(=O)O)c1 | n | 70 | 44 | 19 | 17 | 56 | 18 | n | n | 16 | PLCgamma1 ctr=19;PLCb3 confirm=n
COC(=O)c1cc(-c2ccc(OC)c(OC)c2)c2c(=O)[nH]c(=O)n(C)c2n1 | n | n | n | n | n | x | x | x | x | x
O=Nc1c(O)[nH]c2c(F)cccc12 | n | n | n | n | n | x | x | x | x | x
CCN(CC)c1ccc(NC(=O)CCS(=O)(=O)c2ccc(Br)cc2)c(C)c1 | n | 54 | 17 | n | 25 | 63 | 30 | 35 | n | n
O=C(Nc1cccc(C(F)(F)F)c1)c1csc(COCCO)n1 | n | n | n | n | n | x | x | x | x | x
CC(C)CCNC(=O)C1COC(O)(C(Cc2ccccc2)NC(=O)[C@@H](NC(=O)OCc2ccccc2)C(C)C)CN1 (some centres not stated) | n | n | n | n | n | x | x | x | x | x
COc1cccc2c1C(=O)c1c(O)c3c(c(O)c1C2=O)CC(O)(C(C)=O)CC3OC1CC(N(C)C)C(O)C(C)O1 (configuration not stated) | n | 96 | 14 | n | 111 | 101 | 111 | n | n | 32
C#CCOCCOCCOCCNc1nc(N2CCN(C(=O)CCCCCCCCCCNC(=O)[C@@H](CCSC)n3cc(CCO)nn3)CC2)nc(N2CCN(C(=O)CCCCCCCCCCNC(=O)[C@H](CCSC)n3cc(CCO)nn3)CC2)n1 | n | n | n | n | n | x | x | x | x | x
COCCCN1C(=O)[C@H](CC(=O)NCCCCc2ccccc2)[C@]2(C(=O)OC)CCCCC=C12 | n | n | n | n | n | x | x | x | x | x
C[C@@H](NS(=O)(=O)c1ccc(Br)cc1F)[C@@H](O)c1ccccc1 | n | n | n | n | n | x | x | x | x | x
C=CCSC1=N/C(=C\C=C\c2ccco2)C(=O)S1 | n | 75 | 62 | n | 43 | 40 | 17 | n | n | 75
c1coc(-c2ccc3nncn3c2)c1 | n | 76 | 57 | n | 39 | 62 | 34 | 23 | n | 73
